Tg IFNy HTS: blocks Toxoplasma gondii growth in the presence of IFN-gamma | hit rate 3.8% among 69,000 | activity change, negative = inhibition, % (no concentration beside the values) | Toxoplasma gondii growth in IFN-gamma-treated host cells; stronger effect = lower value; in the data active means activity change below about -70%, passing the limit was not always enough;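 further: host cells are HeLa cells infected with Toxoplasma gondii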
* marks the source's active call; other numbers are inactive results; i = inactive; ! = not active in a repeat. Shown is part of a subset that was picked to be rich in hits.

SMILES	Tg IFNy HTS
CNC(=O)[C@H]1CC2CN(C(=O)Cc3ccsc3)CC2N1C (stereo partly specified)	i
CC(=O)NC1CCSC1=O (stereo unspecified)	-78.4*!
Cc1cnc(N2CCC3C(C[C@@H](CN(C)C)N3C)C2)nc1 (stereo partly specified)	0.6
CNc1ccccc1C(=O)O	-4.5
CC(C)NC(=O)c1cc(N2CCN3CCCC3C2)ccn1 (stereo unspecified)	5.4
Cc1ccc(NC(=O)c2cc3cccnc3n(Cc3ccc(F)cc3)c2=O)c(C)c1	-8.9
COc1ccc(NC(=O)c2c(O)c3cccnc3n(Cc3ccccc3)c2=O)cc1	0.1
CCCNC(=O)C1=NOC2(CCNC2)C1 (stereo unspecified)	48.9
CCCN(CCC)C1CCc2ccc(O)cc2C1 (stereo unspecified)	-76.2*!
CN(C)C(CN)c1cccc(C(F)(F)F)c1 (stereo unspecified)	-63.7
CCN(C)c1ncc2c(c1C(=O)O)CCN(C)C2	-59.0
CCOC(C(=O)OCCCN1CCCCCC1)(c1ccccc1)c1ccccc1	-79.7*
Cc1ccc(NC(=O)c2c(O)c3cccnc3n(Cc3ccccc3)c2=O)c(C)c1	45.1
C[C@]12CCC3C(CC[C@]4(O)C[C@@H](O)CC[C@]34C=O)[C@@]1(O)CCC2C1=CC(=O)OC1 (stereo partly specified)	-83.6*!
CCN(CC)CCCNC(=O)c1cc2cccnc2n(Cc2ccccc2)c1=O	-18.3
CCN1CCOCC2(CCCN(c3nccc(C(F)(F)F)n3)C2)C1 (stereo unspecified)	-13.4
Cc1ccccc1NC(=O)c1c(O)c2cccnc2n(Cc2ccccc2)c1=O	83.9
O=C(Nc1ccc(F)c(F)c1)c1c(O)c2cccnc2n(Cc2ccccc2)c1=O	-58.2
O=C(Nc1cccc(Cl)c1)c1c(O)c2cccnc2n(Cc2ccccc2)c1=O	146.0
c1cncc(CN2CCO[C@H]3[C@@H](Oc4cccnc4)CC[C@H]32)c1	7.6
CC(NC(=O)c1cc2cccnc2n(Cc2ccccc2)c1=O)c1ccccc1 (stereo unspecified)	-90.7*
CCCCC(CC)COC(=O)c1ccccc1C(=O)OCC(CC)CCCC (stereo unspecified)	7.8
COc1ccc2c(c1)C1(CCN(C(=O)c3ccc(N(C)C)c4ccccc34)CC1)CC2CC(=O)O (stereo unspecified)	-38.2
CC(=O)OC[C@]12CCC(C)=C[C@H]1O[C@@H]1[C@H](O)[C@@H](OC(C)=O)[C@@]2(C)[C@@]12CO2	-81.1*
CC(=O)Nc1cccc(NC(=O)c2cc3cccnc3n(Cc3ccc(F)cc3)c2=O)c1	211.8
SMILES	Tg IFNy HTS
O=C(c1ccoc1)N1CC[C@@H]2OCCN(Cc3ccncc3)[C@@H]2C1	3.8
C=C[C@H]1CN2CC[C@H]1C[C@@H]2[C@@H](OC(=O)OCC)c1ccnc2ccc(OC)cc12	3.2
O=C(O)COc1ccc(Cl)cc1Cl	16.1
Cn1cc(CN2CC3(CCN(Cc4cccnc4)C3)C2)cn1	-2.0
CN1Cc2ccccc2[C@@H]2c3cccc4[nH]cc(c34)C[C@H]21	-78.1*
C[CH2][Hg][S]c1ccccc1C(=O)O	-73.3*!
O=C(c1cccc(F)c1)N1CC2(CCNCC2)C1	2.1
COCCN1C[C@H]2CCCC(OCc3cccnc3)[C@@H]2C1 (stereo partly specified)	-4.1
CC(NC(=O)c1cc2cccnc2n(Cc2ccccc2F)c1=O)c1ccccc1 (stereo unspecified)	18.1
Cc1ccc(N2CCC3(CC2)COCCN3C)nn1	68.3
CCOCC(=O)N1C[C@@H]2CCN(Cc3c(C)noc3C)C[C@H]2C1	-45.9
Cc1ccc(C)c(NC(=O)c2cc3cccnc3n(Cc3ccc(F)cc3)c2=O)c1	56.0
OCc1ccccc1-c1ccc2c(c1)CNCC2	-14.3
Cc1cc(NC(=O)c2cc3cccnc3n(Cc3ccccc3F)c2=O)ccc1Br	11.7
Clc1ccc(COC(Cn2ccnc2)c2ccc(Cl)cc2Cl)c(Cl)c1 (stereo unspecified)	-85.2*!
CC(C)=CCC[C@]1(C)C=Cc2c(O)c3c(c(CC=C(C)C)c2O1)O[C@]12C(=C[C@@H]4C[C@H]1C(C)(C)O[C@@]2(CC=C(C)C(=O)O)C4=O)C3=O	-85.0*
CCOC(=O)c1ccc(N2C[C@@H]3CNC[C@]3(C(=O)O)C2)nc1	-0.5
O=C(Nc1ccccc1Cl)c1cc2cccnc2n(Cc2ccccc2F)c1=O	33.4
Cc1cc(C)c(NC(=O)c2cc3cccnc3n(Cc3ccc(F)cc3)c2=O)c(C)c1	-77.7*
Cc1ccc(N2CCO[C@H]3CN(Cc4ccccn4)C[C@@H]32)nn1	-5.8
Cc1nc(C)c(CC(=O)N2CCCC3(CCNC3)C2)c(=O)[nH]1 (stereo unspecified)	8.2
CN1CCC2OCCCC2(COc2cccnc2)C1 (stereo unspecified)	-55.1
CCc1ccc(NC(=O)c2c(O)c3cccnc3n(Cc3ccccc3)c2=O)cc1	29.7
c1cnc(N2CCC23CCN(Cc2ccncc2)C3)nc1 (stereo unspecified)	-10.8
C=CC1CN2CCC1CC2[C@@H](OC(=O)c1ccc(OC)cc1)c1ccnc2ccccc12 (stereo partly specified)	0.5
SMILES	Tg IFNy HTS
Cc1cc(Cl)ccc1OCC(=O)O	10.3
Clc1cccc(-c2nccn2CCc2cnc[nH]2)c1	0.3
O=C(c1ccco1)N1C[C@@H]2CCCN[C@@H]2C1	45.6
CCN(CC)CCCNC(=O)c1cc2cccnc2n(Cc2ccc(F)cc2)c1=O	7.7
CC(C)(C)NCC(O)COc1cccc2[nH]c(C#N)cc12 (stereo unspecified)	18.4
c1ccc(CO[C@@H]2C[C@@H]3CN(c4ncccn4)CCN3C2)cc1	-32.8
C=CCN1C[C@H]2CN(C(C)C)C[C@H]2C1=O	-31.6
CCc1ccccc1NC(=O)c1c(O)c2cccnc2n(Cc2ccccc2)c1=O	-88.4*
COc1ccc(CCNC(=O)c2cc3cccnc3n(Cc3ccccc3)c2=O)cc1	21.1
Cn1cc(CN2CC[C@H]3[C@@H]2CCN3C(=O)Cc2ccccc2)cn1	-1.7
c1ccc(OC[C@@]23COC[C@@H]2CN(Cc2ccoc2)C3)nc1	-3.1
C[C@H]1CCCC(=O)CCC/C=C/c2cc(O)cc(O)c2C(=O)O1	-3.7
C=CCOC1C2CCC1N(Cc1csc(C)n1)C2 (stereo unspecified)	79.0
Oc1cc(Cl)ccc1Oc1ccc(Cl)cc1Cl	-86.9*
O=C1CCC2(CCCN(Cc3cnc[nH]3)C2)N1 (stereo unspecified)	40.6
Cc1ccc(F)c(NC(=O)c2c(O)c3cccnc3n(Cc3ccccc3)c2=O)c1	71.0
Cc1cccc(CN2CC[C@H]3[C@H](CO[C@@H]3CN(C)C)C2)n1	7.9
CNC(=O)CN1CCOCC2(CCCN(c3ncccn3)C2)C1 (stereo unspecified)	-68.4
O=C(Nc1ccc(F)c(Cl)c1)c1c(O)c2cccnc2n(Cc2ccccc2)c1=O	-26.8
Cc1ccc(-n2cc(C3=CCN(CCn4cccn4)CC3)cn2)c(C)c1	1.2

Screening results: PubChem, Broad Institute
